Holding throughout (assay): HT-SELEX; high values mean tight binding
Conditions in all cases: protein: recombinant; vector His6-GST; dsDNA, one strand shown

Test [1] has as its target T1, SALL4 ZFC4 WT (HT-SELEX) (Mus musculus, UniProt Q8BX22 870-940).
T1 sequence: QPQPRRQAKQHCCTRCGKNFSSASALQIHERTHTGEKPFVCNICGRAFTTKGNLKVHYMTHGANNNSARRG
Put shortly:
(§1)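 Each canonical k-mer's binding signal is its read fraction expressed as fold change over the initial random library. Reads came from MiSeq sequencing, scanned for 6-mers, after up to 6 triplicate cycles in which purified recombinant mouse SALL4 zinc finger cluster 4 (residues 870–940, 1 µg) bound library DNA (1.5 µg first cycle, 200 ng later) in 100 µl of 10 mM Tris–HCl pH 7.5, 50 mM NaCl, poly(dI-dC), DTT for 10 min at room temperature. Complexes were then Ni2+ bead-captured, washed, PCR-amplified and reselected.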

The target in test [2] is T2, SALL4 ZFC4 R900W (HT-SELEX) (Mus musculus, UniProt Q8BX22 870-940, R900W).
T2 sequence: T1 sequence with R31W
Put shortly: as §1

In test [3] the target is T3, SALL4 ZFC4 G921D (HT-SELEX) (Mus musculus, UniProt Q8BX22 870-940, G921D).
T3 sequence: T1 sequence with G52D
Put shortly: as §1

Where a chain is given by its changes, count along the chain named.

As for GGGGTA, the binding signal was determined as 0.484 ± 0.0383 fold-change vs cycle 0 in test [1], 0.541 ± 0.0115 fold-change vs cycle 0 in test [2] and 0.611 ± 0.0687 fold-change vs cycle 0 in test [3].
Take CACTGC: the binding signal is 0.334 ± 0.0238 fold-change vs cycle 0 in test [1], 0.388 ± 0.00394 fold-change vs cycle 0 in test [2] and 0.511 ± 0.0704 fold-change vs cycle 0 in test [3].
Turning to TATAAA, the figures for the binding signal in test [1], in test [2] and in test [3] were 3.97 ± 0.451 fold-change vs cycle 0, 2.53 ± 0.209 fold-change vs cycle 0 and 2.14 ± 0.302 fold-change vs cycle 0, respectively.
The corresponding values for AACCCG are 0.371 ± 0.0321 fold-change vs cycle 0, 0.432 ± 0.0178 fold-change vs cycle 0 and 0.538 ± 0.0569 fold-change vs cycle 0.
Regarding AAGGAA, the results for the binding signal in test [1], in test [2] and in test [3] were 1.46 ± 0.0939 fold-change vs cycle 0, 1.66 ± 0.0995 fold-change vs cycle 0 and 1.49 ± 0.137 fold-change vs cycle 0, respectively.
For AGGATC, in that order: 0.876 ± 0.0353 fold-change vs cycle 0, 1.01 ± 0.0497 fold-change vs cycle 0 and 1.07 ± 0.0215 fold-change vs cycle 0.
CAGAGC: the binding signal in test [1] is 0.315 ± 0.0109 fold-change vs cycle 0; in test [2], 0.382 ± 0.0231 fold-change vs cycle 0; in test [3], 0.524 ± 0.0543 fold-change vs cycle 0.
ACAGCT: the binding signal was found to be 0.616 ± 0.0411 fold-change vs cycle 0 in test [1], 0.714 ± 0.0328 fold-change vs cycle 0 in test [2] and 0.811 ± 0.0395 fold-change vs cycle 0 in test [3].
The corresponding values for AGTGGG are 0.455 ± 0.0261 fold-change vs cycle 0, 0.528 ± 0.0236 fold-change vs cycle 0 and 0.608 ± 0.0502 fold-change vs cycle 0.
Consider CCAACC, for which the binding signal was found to be 0.393 ± 0.0262 fold-change vs cycle 0 in test [1], 0.466 ± 0.0254 fold-change vs cycle 0 in test [2] and 0.565 ± 0.0588 fold-change vs cycle 0 in test [3].
For AAGTTC, in that order: 1.29 ± 0.0532 fold-change vs cycle 0, 1.44 ± 0.0457 fold-change vs cycle 0 and 1.36 ± 0.0438 fold-change vs cycle 0.
For CAGTCA, in that order: 0.794 ± 0.0288 fold-change vs cycle 0, 0.925 ± 0.0192 fold-change vs cycle 0 and 0.946 ± 0.028 fold-change vs cycle 0.
The corresponding values for AGGAAT are 1.52 ± 0.0788 fold-change vs cycle 0, 1.63 ± 0.0707 fold-change vs cycle 0 and 1.49 ± 0.113 fold-change vs cycle 0.
In the case of GTCTAA, the binding signal in test [1] amounted to 1.16 ± 0.029 fold-change vs cycle 0; in test [2] it was 1.28 ± 0.0593 fold-change vs cycle 0; in test [3] it was 1.27 ± 0.0407 fold-change vs cycle 0.
For ATATAA, in that order: 4.98 ± 0.592 fold-change vs cycle 0, 2.65 ± 0.229 fold-change vs cycle 0 and 2.24 ± 0.302 fold-change vs cycle 0.
With AGGTAT, the results for the binding signal in test [1], in test [2] and in test [3] were 1.44 ± 0.0737 fold-change vs cycle 0, 1.54 ± 0.0608 fold-change vs cycle 0 and 1.47 ± 0.0842 fold-change vs cycle 0, respectively.
The corresponding values for ACATGC are 0.613 ± 0.0259 fold-change vs cycle 0, 0.7108 ± 0.0052 fold-change vs cycle 0 and 0.774 ± 0.017 fold-change vs cycle 0.
As to GTACCA, the binding signal in test [1] came to 0.755 ± 0.0123 fold-change vs cycle 0; in test [2], 0.835 ± 0.0283 fold-change vs cycle 0; in test [3] it was 0.893 ± 0.0178 fold-change vs cycle 0.
For the sequence CTACAG, the binding signal in test [1] came out at 0.79 ± 0.0207 fold-change vs cycle 0; in test [2] it was 0.894 ± 0.0405 fold-change vs cycle 0; in test [3], 0.94 ± 0.015 fold-change vs cycle 0.
Consider ATCTTC, for which the binding signal in test [1] turned out to be 1.42 ± 0.0263 fold-change vs cycle 0; in test [2], 1.58 ± 0.0645 fold-change vs cycle 0; in test [3] it was 1.46 ± 0.104 fold-change vs cycle 0.
The corresponding values for AGCTAG are 0.723 ± 0.0356 fold-change vs cycle 0, 0.815 ± 0.0265 fold-change vs cycle 0 and 0.874 ± 0.021 fold-change vs cycle 0.
The corresponding values for CTCAAC are 0.775 ± 0.0132 fold-change vs cycle 0, 0.9089 ± 0.00888 fold-change vs cycle 0 and 0.928 ± 0.0107 fold-change vs cycle 0.
With GCTGAA, the figures for the binding signal in test [1], in test [2] and in test [3] were 0.582 ± 0.0146 fold-change vs cycle 0, 0.67 ± 0.0322 fold-change vs cycle 0 and 0.774 ± 0.0356 fold-change vs cycle 0, respectively.
Take TATCCA: the binding signal in test [1] was determined as 1.41 ± 0.0597 fold-change vs cycle 0; in test [2] it was 1.44 ± 0.0638 fold-change vs cycle 0; in test [3], 1.34 ± 0.0962 fold-change vs cycle 0.
In the case of CTCTAA, the binding signal is 1.25 ± 0.0589 fold-change vs cycle 0 in test [1], 1.39 ± 0.103 fold-change vs cycle 0 in test [2] and 1.36 ± 0.0965 fold-change vs cycle 0 in test [3].
Regarding AGGGGG, the binding signal in test [1] worked out at 0.323 ± 0.0254 fold-change vs cycle 0; in test [2], 0.375 ± 0.0258 fold-change vs cycle 0; in test [3] it was 0.443 ± 0.0497 fold-change vs cycle 0.
ACCCGT: the binding signal in test [1] was 0.418 ± 0.0141 fold-change vs cycle 0; in test [2], 0.5 ± 0.0199 fold-change vs cycle 0; in test [3], 0.577 ± 0.0315 fold-change vs cycle 0.
For AGATCC, in that order: 0.821 ± 0.0254 fold-change vs cycle 0, 0.949 ± 0.0348 fold-change vs cycle 0 and 1.045 ± 0.00383 fold-change vs cycle 0.

(Values after publication PMC9838217, “Structure of SALL4 zinc finger domain reveals link between AT-rich DNA binding and Okihiro syndrome”.)
